Compound activity (PubChem)
An excerpt weighted towards active compounds, which were near 2% of everything screened.
SUMO Mot1 rescue: SUMOylation pathway inhibition by Mot1-301 growth rescue; S. cerevisiae Mot1-301 growth rescue, ATP luminescence, 38.5C; percent above DMSO median, 100 means doubled; growth rescue, % at 18.8 µM; actives 1% (n = 320,000); AID 2716;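 active = every valid replicate shows activation above 250% relative to neutral control wells; inactive = the rest, any valid replicate at or below 250%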
PKA-R2B activ: activators of human PKA-R2B complex; actives 0.079% (n = 340,000); PKA-R2B holoenzyme dissociation, Cy5-IP20 fluorescence polarization; R2B truncated from residue 108, S112A mutant; 0% DMSO only, 100% 113 µM cGMP; AID 504700; activation, % at 11.4 µM;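 active = activation above a cutoff set at the mean over all compounds plus 3 SD, cut at about 18% in these data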;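 also: higher means more holoenzyme dissociation and a rise in polarization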
Target sequence (P31323 whole entry, looked up, other chains not shown, the tested form may be a part): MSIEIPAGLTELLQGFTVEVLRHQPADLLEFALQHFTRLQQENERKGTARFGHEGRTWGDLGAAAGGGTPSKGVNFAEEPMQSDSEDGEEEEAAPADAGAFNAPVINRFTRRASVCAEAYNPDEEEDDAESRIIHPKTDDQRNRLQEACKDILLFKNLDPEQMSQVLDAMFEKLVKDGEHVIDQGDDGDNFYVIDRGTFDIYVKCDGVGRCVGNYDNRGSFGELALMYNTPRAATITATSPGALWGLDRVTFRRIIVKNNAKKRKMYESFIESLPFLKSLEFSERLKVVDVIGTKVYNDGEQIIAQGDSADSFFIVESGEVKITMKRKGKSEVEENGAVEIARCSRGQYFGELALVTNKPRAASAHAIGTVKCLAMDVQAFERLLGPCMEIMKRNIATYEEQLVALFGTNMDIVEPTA
MsrA act: bovine methionine sulfoxide reductase A activation. actives 0.3% (n = 360,000). purified bovine MsrA, absorbance read-out. activation, % at 10.6 µM. AID 602163; in the data active = activation above about 7.5%
MsrA inhibitor: bovine MsrA inhibition. inhibition, % at 15.5 µM. purified bovine MsrA, absorbance read-out. actives 0.75% (n = 360,000); in the data active = inhibition above about 4.5%
PKA-R1A activ: PKA-R1A complex activation | P00514+P68181 | PKA-R1A dissociation, Cy5-IP20 fluorescence polarization; scaled: DMSO 0%, 113 µM cGMP 100% | activation, % at 11.4 µM | actives 0.083% (n = 340,000) | AID 504707;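 active = percent activation above the mean of all tested compounds plus 3 SD, cut at about 19% in these data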;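 also: higher means more PKAc released from R1A so a rise in polarization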
Numbers stand for hits; – = inactive; · = no result given.

SMILES	SUMO Mot1 rescue	PKA-R2B activ	MsrA act	MsrA inhibitor	PKA-R1A activ
Fc1ccc(-c2noc(C3CCN(Cc4cccnc4)CC3)n2)cc1	848	–	–	–	–
O=C(COc1coc(CN2CCN(c3ccc(F)cc3)CC2)cc1=O)NC1CCCC1	297	–	–	–	–
COc1ccc(Cc2noc(CN(C)CCN3CCc4ccccc4C3)n2)cc1OC	–	–	–	–	–
CN1/C(=C\C(=O)COC(=O)Cn2nnc(-c3ccccc3)n2)C(C)(C)c2ccccc21	268	–	–	–	–
C/C(=N\NC(=O)c1ccncc1)c1ccc(N(C)C)cc1	–	–	–	4.7	–
C/C(=N\NC(=S)NC(C)C)c1ccccc1OC(F)F	–	–	–	–	–
Cc1cccc(N2CCN(c3ccc(N4C(=O)CCCC4=O)cc3[N+](=O)[O-])CC2C)c1 (stereo unspecified)	415	–	–	–	–
CCN(CC)c1nc(C#N)cc(-c2ccc(OC)cc2)n1	–	–	–	8.0	–
Cc1cccc(C)c1OCC(=O)NNC(=O)CCNC(=O)c1ccc(Br)cc1	–	–	–	–	–
Cc1ccccc1N/N=C/c1sc(=O)n(Cc2cccc(C(=O)O)c2)c1Cl	–	–	–	–	–
COC(=O)c1ccc2[nH]c(C)cc(=O)c2c1	–	–	–	–	–
CCCCNC(=O)C[C@H]1C[C@@]2(C(=O)OC)C(=C[C@H](C(C)(C)C)O[C@@H]2C)N(CCC2=CCCCC2)C1=O	·	·	·	–	·
COC(=O)CN(c1nc(C)cc(OC)n1)S(=O)(=O)c1ccccc1	·	–	–	–	–
CSC[C@H]1CN(c2ccc(Br)cc2)C(=O)[C@@H]1CC(=O)Nc1ccc(Br)cc1	·	–	–	–	–
CN1CCN(c2oc(COc3ccc(-c4ccccc4)cc3)nc2C#N)CC1	563	–	–	–	–
CC1CCN(CCCCOc2ccc(Br)cc2)CC1	–	–	–	–	–
COc1ccc(-c2csc(/C(C#N)=C/Nc3ccc4c(c3)OCCO4)n2)cc1	–	–	–	–	–
CC(C)(C)NC(=O)CCN(/N=C/c1ccccc1F)C1=NS(=O)(=O)c2ccccc21	312	–	–	–	–
O=C(CSc1c(Cl)cccc1Cl)NC1CCCc2ccccc21 (stereo unspecified)	349	–	–	–	–
c1ccc(CC2CCN(Cc3ccccn3)CC2)cc1	343	–	–	–	–
Cc1ccccc1N=C/C=C1\N(C)c2ccccc2C1(C)C	–	–	–	–	–
Clc1ccc(-n2nnc(-c3nccs3)n2)cc1Cl	330	–	–	–	–
Clc1ccc(C(Cn2ccnc2)OCc2c(Cl)cccc2Cl)c(Cl)c1 (stereo unspecified)	346	–	–	–	–
Cc1cccc(Nc2nc(N)c(C#N)c(CC#N)c2C#N)c1	–	–	–	4.6	–
C=CCc1ccc(OCCCCCN2CCOCC2)c(OC)c1	276	–	–	–	–
SMILES	SUMO Mot1 rescue	PKA-R2B activ	MsrA act	MsrA inhibitor	PKA-R1A activ
Cc1onc(-c2ccccc2)c1C(=O)NN=Cc1cc(Cl)cc(Cl)c1O	·	·	·	–	·
CCN(CC)c1ccc(/C=N/NC(=O)OC)c(O)c1	–	–	–	7.2	–
Cc1cc(Oc2cccnc2)ccc1NC(=O)Cc1c[nH]c2ccccc12	·	·	·	–	·
O=C1CCc2cc(S(=O)(=O)N3CCCC3C(=O)NC3CCCCCCC3)ccc2N1 (stereo unspecified)	–	–	–	–	–
CCOC(=O)N1CCN(C(=O)Cn2ncc3c2-c2ccccc2OC3)CC1	357	–	–	–	–
CCc1cc2c3c(c1)C1(C(=O)N3C(C)(C)CC2C)C(C#N)=C(N)N2C(=C1C#N)Nc1ccccc12 (stereo unspecified)	608	–	–	–	–
COc1cc(OC)c(OC)cc1C#N	689	–	–	–	–
COc1ccc2c(c1OC)C(=O)O[C@@H]2[C@H]1c2c(cc3c(c2OC)OCO3)CCN1C	750	–	–	–	–
Cc1cc([N+](=O)[O-])ccc1NC(=O)CSc1nncn1-c1ccccn1	737	–	–	–	–
Cc1c(NC(=O)C(=O)/C=C(\O)c2ccc(Cl)cc2)c(=O)n(-c2ccccc2)n1C	294	–	–	–	–
CN(Cc1ccccc1)C(=O)C1(C)CCN1C(=O)Cc1ccc(Cl)cc1Cl (stereo unspecified)	·	·	–	–	·
O=S1(=O)N[C@H](Cc2ccccc2)COc2cc(F)ccc21	·	·	·	–	·
O=C(NC1CCCC1)[C@@H]1CCCN1C(=O)[C@@H](NC(=O)N1CCOCC1)c1ccccc1	·	·	·	–	·
CC(C)[C@H](NS(=O)(=O)c1ccc(F)cc1F)C(=O)N1CCC[C@H]1C(=O)NCc1ccccc1	·	·	·	–	·
COC(=O)c1cc2c(c3c4cc(OC)ccc4n(S(=O)(=O)c4ccc(F)cc4)c13)C(=O)N(CC(C)C)C2	·	·	·	–	·
CCOC(=O)C1=C(C)OC(N)=C(C#N)C1c1ccc(C)s1 (stereo unspecified)	515	–	–	–	–
COc1ccc2cc(C(=O)CS(=O)(=O)c3ccc(Cl)cc3)c(=O)oc2c1	·	·	·	–	·
O=c1c(-c2n[nH]c(=S)o2)cccn1Cc1ccccc1	–	–	–	4.6	–
CC(=O)OCC(=O)C1CCC2C3CC=C4CC(O)CCC4(C)C3CCC12C (stereo unspecified)	462	–	–	–	–
Cc1ccc(CN2CCNC(=O)C2CC(=O)NC2CCCCCC2)o1 (stereo unspecified)	347	–	–	–	–
Cn1sc2ccccc2c1=O	·	–	7.8	–	–
CC(=O)NC(CC(=O)OCc1ccc([N+](=O)[O-])cc1)c1ccccc1 (stereo unspecified)	497	–	–	–	–
O=S(=O)(c1cccs1)N1CCN(c2ccccc2F)CC1	335	–	–	–	–
CCOC(=O)CC1(Cc2ccccc2)Oc2ccccc2O1	·	·	·	–	·
CCN1C(=O)N[C@@H](CCc2ccccc2)C(C(C)=O)=C1C	–	–	–	–	–
O=C(CCn1c(=O)oc2ccccc21)NC1=NCCS1	342	–	–	–	–
O=C(CN1CCC(NC(=O)c2ccccc2F)CC1)Nc1ccc2c(c1)OCO2	667	–	–	–	–
